“And” between values parts separate entries of the source, which are not always exact repeats. Identical values can stand only once. Records with an inconclusive call do not appear. Values without a mark were called inactive. The source made the active and inactive calls. The call rests on the fitted dose curve; in most records, active means well fitted inhibition curve with a large enough effect; inconclusive means small, poorly fitted or top-dose-only effect; inactive means flat fitted curve, though single readings scatter.
system: KB-3-1; test: Cytotoxic Profiling of Annotated Libraries Using Quantitative High-Throughput Screening (AID 1296008); conditions: Five cell lines viability, CellTiter-Glo ATP luminescence, 48-72 h; max response: active compounds read low; further: nearly all actives have a fitted effect of over 60% in size
In short: (§1)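 Compounds were pin-transferred onto cells and incubated 48 or 72 hr at 37 degree Celsius, 95% humidity. CellTiter-Glo was added, plates sat 10 min at room temperature, then ATP-coupled luminescence was imaged as the viability read-out.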
On the % scale 0 is the no-effect control and ±100 the full control effect; potency means the concentration at half of the fitted maximal effect.

Compound	max response	Potency	outcome
COc1cc2c(N3CCN(C(=O)Nc4ccc(OC(C)C)cc4)CC3)ncnc2cc1OCCCN1CCCCC1	-30.9% and -5.38%		
O=c1oc2cc(O)ccc2s1	-11.2% and -4.56%		
NS(=O)(=O)c1cc(C(=O)O)c(NCc2ccco2)cc1Cl	-9.49% and -2.22%		
CC(C)C[C@H](NC(=O)[C@H](Cc1ccccc1)NC(=O)c1cnccn1)B(O)O		58 nM (active) and 105 nM (active)	
C[C@@H](c1ncncc1F)[C@](O)(Cn1cncn1)c1ccc(F)cc1F	-4.61%		
O=C(O)c1cn(-c2ccc(F)cc2)c2cc(N3CCNCC3)c(F)cc2c1=O	14.5% and 6.97%		
CC(C)[N+]1(C)[C@@H]2CC[C@H]1CC(OC(=O)C(CO)c1ccccc1)C2 (stereo partly specified)	9.75% and 15.3%		
Cc1ccc(S(=O)(=O)NC(=O)NN2CC3CCCC3C2)cc1 (stereo unspecified)	5.5% and -19.7%		
Cc1cccc(-c2[nH]ncc2-c2ccc3ncccc3n2)n1	-11.3%		
CCCOc1ccc2nc(NC(=O)OC)[nH]c2c1		731 nM (active)	
O=c1c(O)c(-c2ccc(O)cc2O)oc2cc(O)cc(O)c12	-10.8%		
S=c1nc[nH]c2nc[nH]c12		7430 nM (active)	
O=C1NC(=O)C(c2ccccc2[N+](=O)[O-])=C1Nc1ccc(O)c(Cl)c1			inactive
N=C(N=C(N)N)N1CCOCC1	-9.57% and 4.72%		
O=c1c(O)c(-c2cc(O)c(O)c(O)c2)oc2cc(O)cc(O)c12	2.62%		
O=P(O)(O)C(O)(Cn1ccnc1)P(=O)(O)O	-1.09% and 1.16%		
CC(C)c1ccc2c(c1)c(SC(C)(C)C)c(CC(C)(C)C(=O)O)n2Cc1ccc(Cl)cc1	-8.99%		
Cc1cc(C2CCCCC2)n(O)c(=O)c1	-16.3%		
Cc1nc2n(c(=O)c1CCN1CCC(c3noc4cc(F)ccc34)CC1)CCCC2	0.624% and -4.98%		
CN(C)CCCC1(c2ccc(F)cc2)OCc2cc(C#N)ccc21 (stereo unspecified)	-8.3% and 1.59%		

system: NIH3T3; test: as above; conditions: Five cell lines viability, CellTiter-Glo ATP luminescence, 48-72 h; max response: active compounds read low
In short: as §1

Compound	max response	outcome	Potency
O=C(OC1C[C@H]2CC[C@@H](C1)[N+]21CCCC1)C(O)(c1ccccc1)c1ccccc1 (stereo partly specified)	-8.22%		
Oc1ccc2ccccc2c1SSc1c(O)ccc2ccccc12		inactive	
Oc1ccc(-c2nc(-c3ccc(F)cc3)c(-c3ccncc3)[nH]2)cc1		inactive	
Nc1ccn([C@@H]2O[C@H](CO)[C@@H](O)C2O)c(=O)n1 (stereo partly specified)		inactive	
CC1(C)C(=O)N(CCN2CCC(C(=O)c3ccc(F)cc3)CC2)c2ccccc21	-5.82%		
C[C@]12CCC(=O)C=C1CC[C@@H]1[C@H]2[C@@H](O)C[C@@]2(C)[C@H]1CC[C@]2(O)C(=O)CO		inactive	
O=C(c1ccccc1)c1ccc2n1CCC2C(=O)O (stereo unspecified)	-2.4% and -6.59%		
CCOC(=O)C(C)Oc1cccc2c(=O)n(CC(=O)Nc3ccc4c(c3)OCCO4)ccc12 (stereo unspecified)	0.733%		
O=C(CS(=O)Cc1ccco1)NCC=CCOc1cc(CN2CCCCC2)ccn1 (stereo unspecified)		inactive	
COC(=O)C1=C(C)NC(C)=C(C(=O)OC(C)C)C1c1cccc2nonc12 (stereo unspecified)	1.63%		
Clc1ccc2c(N3CCN(CCCN4CCN(c5ccnc6cc(Cl)ccc56)CC4)CC3)ccnc2c1	-5.21%		
CN(C)c1ccc2nc3ccc(=[N+](C)C)cc-3sc2c1			5.26 µM (active) and 3.35 µM (active)
CC(C)(S)[C@@H](N)C(=O)O		inactive	
COc1cc2c(N3CCN(C(=O)Nc4ccc(OC(C)C)cc4)CC3)ncnc2cc1OCCCN1CCCCC1	-26.1%		
O=c1oc2cc(O)ccc2s1	-4.48%		
NS(=O)(=O)c1cc(C(=O)O)c(NCc2ccco2)cc1Cl	-5.6% and -3.32%		
CC(C)C[C@H](NC(=O)[C@H](Cc1ccccc1)NC(=O)c1cnccn1)B(O)O			53.1 nM (active) and 11.6 nM (active)
C[C@@H](c1ncncc1F)[C@](O)(Cn1cncn1)c1ccc(F)cc1F	-4.26%		

Compound	max response	outcome	Potency
O=C(O)c1cn(-c2ccc(F)cc2)c2cc(N3CCNCC3)c(F)cc2c1=O	-0.0226% and -6.36%		
COc1cc(Nc2c(C#N)cnc3cc(OCCCN4CCN(C)CC4)c(OC)cc23)c(Cl)cc1Cl			9.44 µM (active) and 1.18 µM (active) and 8.2 µM (active)
CC(C)[N+]1(C)[C@@H]2CC[C@H]1CC(OC(=O)C(CO)c1ccccc1)C2 (stereo partly specified)		inactive	
Cc1ccc(S(=O)(=O)NC(=O)NN2CC3CCCC3C2)cc1 (stereo unspecified)	2.24% and -2.1%		
O=C(CCc1ccc(O)cc1)c1c(O)cc(O)cc1O		inactive	
Cc1cccc(-c2[nH]ncc2-c2ccc3ncccc3n2)n1	-18.1%		
O=c1c(O)c(-c2ccc(O)cc2O)oc2cc(O)cc(O)c12	-16.7%		
S=c1nc[nH]c2nc[nH]c12			1.88 µM (active) and 4.69 µM (active)
O=C1NC(=O)C(c2ccccc2[N+](=O)[O-])=C1Nc1ccc(O)c(Cl)c1		inactive	
N=C(N=C(N)N)N1CCOCC1	-0.0574% and 2.52%		
O=c1c(O)c(-c2cc(O)c(O)c(O)c2)oc2cc(O)cc(O)c12	-26.9%		
O=P(O)(O)C(O)(Cn1ccnc1)P(=O)(O)O	-2.33%		
COc1cc(OC)c(C(=O)CCCN2CCCC2)c(OC)c1	-4.19%	inactive	
CC(C)c1ccc2c(c1)c(SC(C)(C)C)c(CC(C)(C)C(=O)O)n2Cc1ccc(Cl)cc1		inactive	
Cc1cc(C2CCCCC2)n(O)c(=O)c1			3.76 µM (active) and 14.8 µM (active)
Cc1nc2n(c(=O)c1CCN1CCC(c3noc4cc(F)ccc34)CC1)CCCC2	-4.59% and 2.76%		
CN(C)CCCC1(c2ccc(F)cc2)OCc2cc(C#N)ccc21 (stereo unspecified)	-3.81% and 4.08%		

— PubChem BioAssay (NCATS)
